Screens from PubChem BioAssay.
Shown is part of a subset that was picked to be rich in hits.
ST2 inh: inhibitors of human ST2 (IL1RL1) binding to IL-33; Q01638; AlphaLISA ST2-Fc/biotin-IL-33 interaction, 1 h; inhibition, % for hits at 17 µM; 78,000 tested, 2.3% active; AID 1259354; in the data active = inhibition above about 30%
Target sequence (Q01638 whole entry, looked up): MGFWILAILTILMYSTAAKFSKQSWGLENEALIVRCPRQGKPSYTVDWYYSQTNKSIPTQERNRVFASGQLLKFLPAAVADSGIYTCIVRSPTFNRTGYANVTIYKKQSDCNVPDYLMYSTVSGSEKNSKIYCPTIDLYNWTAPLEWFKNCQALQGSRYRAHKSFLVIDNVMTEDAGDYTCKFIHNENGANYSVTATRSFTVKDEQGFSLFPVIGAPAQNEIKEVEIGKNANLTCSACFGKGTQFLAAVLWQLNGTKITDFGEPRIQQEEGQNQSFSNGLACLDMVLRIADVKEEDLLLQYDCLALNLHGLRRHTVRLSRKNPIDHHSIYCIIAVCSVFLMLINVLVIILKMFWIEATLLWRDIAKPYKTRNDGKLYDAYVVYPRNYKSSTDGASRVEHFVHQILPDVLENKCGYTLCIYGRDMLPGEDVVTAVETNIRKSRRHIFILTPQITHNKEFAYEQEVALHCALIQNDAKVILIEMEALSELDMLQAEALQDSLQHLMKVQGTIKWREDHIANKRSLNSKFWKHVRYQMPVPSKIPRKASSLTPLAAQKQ
* = called active by the depositor; ! = a repeat was not active.

For O=C1C(=O)N(Cc2cccnc2)C(c2ccncc2)C1=C(O)c1ccccc1 (stereo not drawn) the results were ST2 inh inactive.
Cc1nn(CCNc2cc(N(C)C)ncn2)c(C)c1Cl was read as ST2 inh inactive.
NC(=O)CSc1nc2c(sc3ccccc32)c(=O)n1CCCN1CCCC1 was read as ST2 inh inactive.
`CC(C)N=C(NS(=O)(=O)c1cccs1)c1ccccc1` gave ST2 inh inactive.
`O=C1C2=C(Nc3ccccc3SC2c2cccc(O)c2)c2ccccc21` (stereo not drawn) gave ST2 inh inactive.
Screening COC(=O)c1c[nH]n2c(NC3CCCCC3)c(-c3cccs3)nc12 returned ST2 inh 32.0%*.
Screening COC(=O)C1=C(NC(=O)c2ccc(OC)cc2OC)CCS1 returned ST2 inh 32.0%*.
`COc1ccc(N=Cc2cccc(OC)c2O)c(OC)c1` gave ST2 inh inactive.
Screening COc1ccc2cc3cc(C(=O)NCc4ccc(F)cc4)sc3nc2c1 returned ST2 inh 31.0%*.
`Nc1ccc(-c2ccc(F)cc2Cl)cn1` gave ST2 inh 35.0%*.
`O=c1n(CCCn2cccc2)nc(C2CCNCC2)n1-c1ccccc1` gave ST2 inh 30.0%*.
For CN1CCN([C@@H]2[C@H](O)[C@H](CO)O[C@@H]2CNC(=O)c2cccc(F)c2)CC1 the results were ST2 inh 32.0%*.
Screening COc1ccc(NC(=O)c2ccc([N+](=O)[O-])cc2)c(OC)c1 returned ST2 inh inactive.
Screening O=C(Nc1cccc2nccnc12)c1ccccc1 returned ST2 inh inactive.
Cc1cc(Cl)ccc1N1C(=O)C(N2C(=O)c3ccc([N+](=O)[O-])cc3C2=O)C1c1cccs1 (stereo not drawn) was read as ST2 inh 39.0%*.
For COc1ccc(C(=O)N2C[C@@H]3C[C@H](C2)c2c(-c4ccc(OC(F)(F)F)cc4)ccc(=O)n2C3)cc1 the results were ST2 inh inactive.
CCOc1ccc(N(C(C)C(=O)NCc2ccco2)S(C)(=O)=O)cc1 (stereo not drawn) was read as ST2 inh inactive.
CC(=O)N(c1ccc(C)c(C)c1)C1C=CS(=O)(=O)C1 (stereo not drawn) was read as ST2 inh inactive.
COc1ccccc1/C=C1\C(=O)N(c2ccc(Cl)cc2Cl)N=C1C was read as ST2 inh inactive.
Screening Cc1ccc(C(=O)N2CCN(C(=O)c3ccccc3)C2c2ccc(N(C)C)cc2)cc1 (stereo not drawn) returned ST2 inh inactive.
For O=[N+]([O-])c1cc(C=Nc2ccc(-c3nc4ncccc4o3)cc2)ccc1Cl the results were ST2 inh inactive.
For Cc1ccsc1CN1CCC(n2cc(C(O)c3ccccc3)nn2)CC1 (stereo not drawn) the results were ST2 inh inactive.
`CC1C/C(=C\CC(CC(N)=O)CC(=O)O)C(=O)C(C)C1` (stereo not drawn) gave ST2 inh inactive.
For OCCNc1cc(-c2nccc(C3CCCC3)n2)c2cc[nH]c2n1 the results were ST2 inh inactive.
Screening Cc1ccccc1C(=O)Nc1cccc([N+](=O)[O-])c1 returned ST2 inh inactive.
Screening O=C(O)CC1(c2ccccc2)C(=O)c2ccccc2C1=O returned ST2 inh inactive.
`O=C(Cn1c(=O)n(-c2ccccc2)c(=O)c2sccc21)c1ccccc1` gave ST2 inh inactive.
For C=CCN1CCN(C(=O)C2COc3ccccc3C2)CC1 (stereo not drawn) the results were ST2 inh inactive.
O=C(Nc1ccc(F)cc1)c1cc2cc3ccc(Cl)cc3nc2o1 was read as ST2 inh 37.0%*!.
`N[C@@H]1CC[C@@H](NS(=O)(=O)c2c(Cl)nc3sccn23)C1` gave ST2 inh inactive.
COc1ccc2nc3oc(C(=O)Nc4ccc5c(c4)OCCO5)cc3cc2c1 was read as ST2 inh 36.0%*.
`CC1=CCC2CC1C(c1ccc(N(C)C)cc1)OC2(C)C` (stereo not drawn) gave ST2 inh 60.0%*.
`Cc1cc(-c2ccc(NC(=O)CCC(=O)O)c(C)c2)ccc1NC(=O)CCC(=O)O` gave ST2 inh inactive.
`O=C(N[C@H]1CCN2C(=O)c3cc(-c4cccc(C(F)(F)F)c4)ccc3NC(=O)[C@@H]2C1)c1ccncc1` gave ST2 inh inactive.
`CCOC(=O)c1nn(Cc2ccc(OC)cc2)c2c1CN(C(=O)C1CCCO1)CC2` (stereo not drawn) gave ST2 inh inactive.
CCC1CN(C(=O)c2ccnc(C(C)C)n2)CCC(=O)N1Cc1ccccc1 (stereo not drawn) was read as ST2 inh inactive.
`COc1ccc(OC)c(Nc2cc(C)nc3c(C)c(C)ccc23)c1` gave ST2 inh 37.0%*.
Screening O=C(Cn1[nH]c(=O)ccc1=O)N1CCC(c2ccccc2Cl)C1 (stereo not drawn) returned ST2 inh inactive.
`CCOC(=O)C(CC)Oc1ccc2c(C)cc(=O)oc2c1C` (stereo not drawn) gave ST2 inh inactive.
`O=C1C(Nc2ccc(O)cc2)=CC(=NS(=O)(=O)c2cccs2)c2ccccc21` gave ST2 inh 88.0%*.
`O=C(c1cccn2c(=O)c3c4c(sc3nc12)CCCC4)N1CCN(Cc2ccccc2)CC1` gave ST2 inh inactive.
`O=c1nc(-c2ccccc2)c2ccccc2[nH]1` gave ST2 inh inactive.
For O=C(NCc1ccc2c(c1)OCO2)c1cc(=O)[nH]c2ccc(S(=O)(=O)N3CCCCC3)cc12 the results were ST2 inh inactive.
`COc1ccc(NC(=O)N2CCN(C)CC2)cc1` gave ST2 inh inactive.
For Cc1cc(Cl)nc(Oc2ccc(F)cc2)c1C(N)=O the results were ST2 inh inactive.
For COc1cc(C=O)ccc1OC(=O)N1CCOCC1 the results were ST2 inh inactive.
CC(C)N(Cc1nccn1C)c1nc2nonc2nc1NCc1cccs1 was read as ST2 inh inactive.
NS(=O)(=O)c1ccc(N=Cc2ccc(Br)cc2)cc1 was read as ST2 inh inactive.
`Cc1ccc(-n2ncc3c2CC(C)(C)CC3NC(=O)/C=C/C(C)C)cc1` (stereo not drawn) gave ST2 inh inactive.
COC(=O)C1=C(NC(=O)c2ccc(Cl)cc2)CCS1 was read as ST2 inh inactive.
COC(=O)[C@@H]1Cc2ncn(Cc3ccc(Cl)cc3)c2CN1S(C)(=O)=O was read as ST2 inh inactive.
Screening COc1ccc(NC(=O)CN2CCN(Cc3ccccc3C)S2(=O)=O)cc1OC returned ST2 inh inactive.
Screening O=C(O)c1cccnc1N1CCC(N2CCCC2=O)CC1 returned ST2 inh inactive.
CCN(CC)C(=O)Cn1cc(/C=C2\C(=O)NC(=O)N(c3cccc(C)c3C)C2=O)c2ccccc21 was read as ST2 inh inactive.
`COc1cccc(CCNC2CCN(c3ccc(NC(=O)c4ccc(C)cc4C)cc3)CC2)c1` gave ST2 inh inactive.
`O=[N+]([O-])c1ccc(O)c(C=Nc2ccc(-c3nc4ncccc4o3)cc2)c1` gave ST2 inh inactive.
`CCC(C)NC(=O)c1cc(=O)[nH]c2ccc(S(=O)(=O)N3CCCCC3CC)cc12` (stereo not drawn) gave ST2 inh inactive.
Screening CCSc1nc(CC(=O)NCc2ccc(CC)cn2)cs1 returned ST2 inh inactive.
